The source of these data is PubChem BioAssay (NCI).

Each structure is given as a SMILES string. This is part of a sample that, as a whole, favours compounds with a hit. Of some 79,000 tested, about 15% had one in any assay. Values without a mark were called inactive. Activity calls are given as the source filed them. Cut-off read from the data, not from the text of the source: active = growth inhibition above about 70%; inactive = the rest.

The nature of assay [1]: NCI Yeast Anticancer Drug Screen. Data for the rad50 strain (AID 155).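 Note: 0% = growth of vehicle-only cultures of the same strain.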 Conditions: S. cerevisiae rad50 strain growth inhibition, active compounds read high. An outline of the steps:
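Relative growth inhibition (compound vs vehicle) was measured in yeast with a defined repair-gene alteration.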

A short description of assay [2]: NCI Yeast Anticancer Drug Screen. Data for the mec2-1 strain (AID 157). Conditions: S. cerevisiae mec2-1 strain, active compounds read high. An outline of the steps: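 Using mec2-1 yeast: add compound, measure growth, express inhibition versus vehicle-treated cultures.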
Assay [3] can be described thus: NCI Yeast Anticancer Drug Screen. Data for the sgs1 mgt1 strain (AID 161).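 Note: 0% = growth of cultures given vehicle only.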 Conditions: S. cerevisiae sgs1 mgt1 strain, active compounds read high. An outline of the steps: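 Growth of a repair-deficient yeast mutant was monitored after compound treatment and expressed as inhibition relative to vehicle-treated cultures.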
Assay [4] in a line: NCI Yeast Anticancer Drug Screen. Data for the cln2 rad14 strain (AID 165).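 Note: 0% = growth equal to vehicle treated cultures.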 As to conditions: S. cerevisiae cln2 rad14 strain, active compounds read high. An outline of the steps: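 Yeast strain cln2 rad14, bearing defects in cell cycle control and DNA repair, serves as the test system; values reflect growth inhibition compared with vehicle.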
Assay [5] can be described thus: NCI Yeast Anticancer Drug Screen. Data for the bub3 strain (AID 167). Conditions: S. cerevisiae bub3 mutant strain, active compounds read high. An outline of the steps: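 Screening used yeast with an engineered genetic alteration affecting cell cycle control. Compound-exposed cultures were compared with vehicle cultures, and reduced growth was taken as inhibition.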
The nature of assay [6]: NCI Yeast Anticancer Drug Screen. Data for the mlh1 rad18 strain (AID 175). As to conditions: S. cerevisiae mlh1 rad18 strain growth inhibition, active compounds read high. An outline of the steps: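 Steps: expose repair-defective yeast to compound; measure growth; express inhibition against vehicle-treated controls.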
Setting [7] is: at 5.0 µM (retest, dose inferred, filed as 0.5).
[8] abbreviates: at 50.0 µM (retest, dose inferred, filed as 5.0).

For the compound `COC12c3c(C)cc(O)c4c(=O)occ(c34)C(=O)C1C13COC(=O)c4c(O)cc(C)c(c41)C(=O)C2C3OC(C)=O` (stereo not given), the growth inhibition is 45% in assay [1] (setting [7]); 99% (active) in assay [1] (setting [8]); 91.4% (active) in assay [1] (at 50.0 µM); 32% in assay [2] (setting [7]); 100% (active) in assay [2] (setting [8]); 93% (active) in assay [2] (at 50.0 µM). In addition, the growth inhibition was 69% in assay [3] (setting [7]); 99% (active) in assay [3] (setting [8]); 92.7% (active) in assay [3] (at 50.0 µM); 63% in assay [4] (setting [7]); 100% (active) in assay [4] (setting [8]); 91.9% (active) in assay [4] (at 50.0 µM). For the same compound, the growth inhibition in assay [5] (setting [7]) is 71% (active); in assay [5] (setting [8]), 100% (active); in assay [5] (at 50.0 µM) it was 91.1% (active); in assay [6] (setting [7]), 36%; in assay [6] (setting [8]), 99% (active); in assay [6] (at 50.0 µM), 91.9% (active).
With `CCOC(=O)c1[nH]cnc1/N=N/N(C)N`, the growth inhibition in assay [1] (setting [7]) was 97% (active); in assay [1] (setting [8]), 98% (active); in assay [1] (at 50.0 µM), 86.8% (active); in assay [2] (setting [7]), 99% (active); in assay [2] (setting [8]) it was 99% (active); in assay [2] (at 50.0 µM), 92% (active). The growth inhibition in assay [3] (setting [7]) is 53%; in assay [3] (setting [8]) it was 87% (active); in assay [3] (at 50.0 µM), 90.1% (active); in assay [4] (setting [7]), 28%; in assay [4] (setting [8]) it was 81% (active); in assay [4] (at 50.0 µM), 89.2% (active). In addition, the growth inhibition in assay [5] (setting [7]) was 47%; in assay [5] (setting [8]), 88% (active); in assay [5] (at 50.0 µM), 89.5% (active); in assay [6] (setting [7]), 97% (active); in assay [6] (setting [8]) it was 97% (active); in assay [6] (at 50.0 µM), 90% (active).
Take `COC12C(COC(N)=O)C3=C(C(=O)C(C)=C(N)C3=O)N1CC1C2N1C` (stereo not given): the growth inhibition was 10% in assay [1] (setting [7]); 74% (active) in assay [1] (setting [8]); 43.6% in assay [1] (at 50.0 µM); 16% in assay [2] (setting [7]); 84% (active) in assay [2] (setting [8]); 44.6% in assay [2] (at 50.0 µM). For the same compound, the growth inhibition was 16% in assay [3] (setting [7]); 77% (active) in assay [3] (setting [8]); 55.7% in assay [3] (at 50.0 µM); 1% in assay [4] (setting [7]); 77% (active) in assay [4] (setting [8]); 38.4% in assay [4] (at 50.0 µM). The growth inhibition in assay [5] (setting [7]) is 5%; in assay [5] (setting [8]), 55%; in assay [5] (at 50.0 µM) it was 31%; in assay [6] (setting [7]), 34%; in assay [6] (setting [8]) it was 92% (active); in assay [6] (at 50.0 µM) it was 75.8% (active).
On to `O=C1N[C@H]2[C@H](O)[C@H](O)[C@@H](O)[C@H](O)[C@@H]2c2cc3c(c(O)c21)OCO3`, for which the growth inhibition in assay [1] (setting [7]) was 12%; in assay [1] (setting [8]), 70% (active); in assay [1] (at 50.0 µM), 69%; in assay [2] (setting [7]), 19%; in assay [2] (setting [8]), 70% (active); in assay [2] (at 50.0 µM), 65.8%. The growth inhibition in assay [3] (setting [7]) is 17%; in assay [3] (setting [8]), 58%; in assay [3] (at 50.0 µM), 67.2%; in assay [4] (setting [7]), 32%; in assay [4] (setting [8]), 66%; in assay [4] (at 50.0 µM), 69%. For the same compound, the growth inhibition in assay [5] (setting [7]) is 19%; in assay [5] (setting [8]), 60%; in assay [5] (at 50.0 µM), 68.7%; in assay [6] (setting [7]) it was 26%; in assay [6] (setting [8]) it was 84% (active); in assay [6] (at 50.0 µM) it was 58.2%.
Turning to `CCOP(=O)(OCC)/C(C#N)=C/c1cccc(F)c1`, the growth inhibition in assay [1] (setting [7]) is -9%; in assay [1] (setting [8]), 45%; in assay [1] (at 50.0 µM) it was 73.8% (active); in assay [2] (setting [7]), -11%; in assay [2] (setting [8]), 23%; in assay [2] (at 50.0 µM) it was 59.3%. For the same compound, the growth inhibition in assay [3] (setting [7]) is -2%; in assay [3] (setting [8]), 36%; in assay [3] (at 50.0 µM), 64.8%; in assay [4] (setting [7]) it was 17%; in assay [4] (setting [8]), 33%; in assay [4] (at 50.0 µM), 25.4%. In addition, the growth inhibition is -12% in assay [5] (setting [7]); 56% in assay [5] (setting [8]); 51.1% in assay [5] (at 50.0 µM); -1% in assay [6] (setting [7]); 69% in assay [6] (setting [8]); 68.9% in assay [6] (at 50.0 µM).
On to `C[CH2][Sn]([F])([CH2]C)[CH2]C`, for which the growth inhibition in assay [1] (setting [7]) was 8%; in assay [1] (setting [8]), 75% (active); in assay [1] (at 50.0 µM) it was 86.6% (active); in assay [2] (setting [7]), 6%; in assay [2] (setting [8]) it was 92% (active); in assay [2] (at 50.0 µM), 89.7% (active). Moreover, the growth inhibition in assay [3] (setting [7]) is 9%; in assay [3] (setting [8]), 90% (active); in assay [3] (at 50.0 µM), 88.6% (active); in assay [4] (setting [7]), -6%; in assay [4] (setting [8]), 60%; in assay [4] (at 50.0 µM), 64.2%. In addition, the growth inhibition in assay [5] (setting [7]) was 3%; in assay [5] (setting [8]) it was 76% (active); in assay [5] (at 50.0 µM) it was 88.6% (active); in assay [6] (setting [7]), 5%; in assay [6] (setting [8]), 89% (active); in assay [6] (at 50.0 µM), 88.3% (active).
In the case of `COC1CC2C=C(C)/C=C/C=C/C(=O)NC(c3ccccc3)C/C=C/CCC(O)CC(=O)C2=C1O` (stereo not given), the growth inhibition was 97% (active) in assay [1] (setting [7]); 99% (active) in assay [1] (setting [8]); 91.5% (active) in assay [1] (at 50.0 µM); 98% (active) in assay [2] (setting [7]); 99% (active) in assay [2] (setting [8]); 92.8% (active) in assay [2] (at 50.0 µM). For the same compound, the growth inhibition in assay [3] (setting [7]) is 99% (active); in assay [3] (setting [8]) it was 99% (active); in assay [3] (at 50.0 µM), 92.5% (active); in assay [4] (setting [7]) it was 98% (active); in assay [4] (setting [8]), 99% (active); in assay [4] (at 50.0 µM), 91.3% (active). Further, the growth inhibition was 99% (active) in assay [5] (setting [7]); 99% (active) in assay [5] (setting [8]); 88.7% (active) in assay [5] (at 50.0 µM); 98% (active) in assay [6] (setting [7]); 99% (active) in assay [6] (setting [8]); 91.7% (active) in assay [6] (at 50.0 µM).
As to `Cc1cc(N(CCCl)CCCl)ccc1CN1CCCN(Cc2ccc(N(CCCl)CCCl)cc2C)C1c1ccc(N(CCCl)CCCl)cc1`, the growth inhibition in assay [1] (setting [7]) was 11%; in assay [1] (setting [8]) it was 97% (active); in assay [1] (at 50.0 µM), 66.2%; in assay [2] (setting [7]), 1%; in assay [2] (setting [8]) it was 99% (active); in assay [2] (at 50.0 µM) it was 21.6%. Besides, the growth inhibition in assay [3] (setting [7]) was 3%; in assay [3] (setting [8]), 98% (active); in assay [3] (at 50.0 µM) it was 86.8% (active); in assay [4] (setting [7]) it was -3%; in assay [4] (setting [8]), 98% (active); in assay [4] (at 50.0 µM), 21.4%. In addition, the growth inhibition in assay [5] (setting [7]) is 5%; in assay [5] (setting [8]), 88% (active); in assay [5] (at 50.0 µM) it was 30.8%; in assay [6] (setting [7]), 33%; in assay [6] (setting [8]) it was 97% (active); in assay [6] (at 50.0 µM), 97.2% (active).
Take `[Cl][Sn]([CH2]c1ccccc1)([CH2]c1ccccc1)[CH2]c1ccccc1`: the growth inhibition is 99% (active) in assay [1] (setting [7]); 98% (active) in assay [1] (setting [8]); 99% (active) in assay [1] (at 50.0 µM); 100% (active) in assay [2] (setting [7]); 99% (active) in assay [2] (setting [8]); 99.2% (active) in assay [2] (at 50.0 µM). For the same compound, the growth inhibition was 100% (active) in assay [3] (setting [7]); 99% (active) in assay [3] (setting [8]); 99.3% (active) in assay [3] (at 50.0 µM); 99% (active) in assay [4] (setting [7]); 98% (active) in assay [4] (setting [8]); 98.7% (active) in assay [4] (at 50.0 µM). Also, the growth inhibition was 99% (active) in assay [5] (setting [7]); 99% (active) in assay [5] (setting [8]); 98.5% (active) in assay [5] (at 50.0 µM); 99% (active) in assay [6] (setting [7]); 99% (active) in assay [6] (setting [8]); 99% (active) in assay [6] (at 50.0 µM).
Regarding `CN(C)c1ccc(C2N(Cc3ccc(N(CCCl)CCCl)cc3)CCCN2Cc2ccc(N(CCCl)CCCl)cc2)cc1`, the growth inhibition is 1% in assay [1] (setting [7]); 86% (active) in assay [1] (setting [8]); 52.5% in assay [1] (at 50.0 µM); -18% in assay [2] (setting [7]); 55% in assay [2] (setting [8]); 5.2% in assay [2] (at 50.0 µM). Besides, the growth inhibition in assay [3] (setting [7]) was -1%; in assay [3] (setting [8]), 79% (active); in assay [3] (at 50.0 µM) it was 76.7% (active); in assay [4] (setting [7]), -1%; in assay [4] (setting [8]) it was 65%; in assay [4] (at 50.0 µM), -6.3%. Besides, the growth inhibition in assay [5] (setting [7]) is 0%; in assay [5] (setting [8]), 95% (active); in assay [5] (at 50.0 µM), 3.5%; in assay [6] (setting [7]), -1%; in assay [6] (setting [8]), 99% (active); in assay [6] (at 50.0 µM), 32.9%.
